Test results as given in PubChem BioAssay.
The list shows a part of the results. Active and inactive are the calls of the source. Cut-off read from the data, not from the text of the source, unless noted: active = activity above about 50%; inactive = the rest.

Key:
[1] = target: Tumor necrosis factor receptor superfamily member 10B (Homo sapiens) (UniProt O14763); test: viability loss of caspase-8 NB7 cells with TRAIL – with/without TRAIL, luminescence panel, confirmation (AID 651596); conditions: NB7 neuroblastoma + caspase-8, TRAIL sensitization, NB7 Caspase-8, with TRAIL, mean of runs, at 10 µM, stronger effect = higher value
[2] = as above; conditions: NB7 neuroblastoma + caspase-8, without TRAIL, NB7 Caspase-8, without TRAIL, mean of runs, at 10 µM
[3] = target: Tumor necrosis factor receptor superfamily member 10B (Homo sapiens) (UniProt O14763); test: compound enhancement of TRAIL-induced cell killing – NB7 cells plus caspase-8, luminescence, panel, dose response (AID 652002); conditions: NB7 neuroblastoma +caspase-8, TRAIL sensitization, luminescence viability, NB7+Caspase-8, with TRAIL, run 1; at 12.5 µM (top of the series)
[4] = target: Tumor necrosis factor receptor superfamily member 10B (Homo sapiens) (UniProt O14763); test: as above; conditions: NB7 neuroblastoma +caspase-8, TRAIL sensitization, luminescence viability, NB7+Caspase-8, with TRAIL, run 2; at 12.5 µM (top of the series)
[5] = as above; conditions: NB7 neuroblastoma +caspase-8, no TRAIL, compound-alone cytotoxicity counter-screen, luminescence viability, NB7+Caspase-8, run 1; at 12.5 µM (top of the series) unless noted
[6] = as above; conditions: NB7 neuroblastoma +caspase-8, no TRAIL, compound-alone cytotoxicity counter-screen, luminescence viability, NB7+Caspase-8, run 2; at 12.5 µM (top of the series) unless noted
[7] = target: 72 kDa type IV collagenase (Homo sapiens) (UniProt P08253); test: human MMP-2 inhibitors, single-point check – biochemical, fluorescence, single concentration, counter-screen for CSN deneddylation inhibitor project, confirmation (AID 720655;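 active = corrected plate-normalized z-score of 5 or more, or -5 or less, or inhibition of 15% or more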;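 note: plate controls were DMSO wells with enzyme for no effect and buffer wells lacking MMP-2 for full effect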); conditions: recombinant MMP-2, FRET substrate fluorescence, 60 min; at 16.6 µM
[8] = target: Prothrombin (Bos taurus) (UniProt P00735); test: thrombin cleavage blockers, FP readout – biochemical, fluorescence polarization, single concentration, counter-screen for CSN deneddylation inhibitor project, confirmation (AID 720656;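 active = inhibition at or above a set limit, with a fluorescence interference ratio between 0.5 and a set maximum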); conditions: bovine thrombin cleavage of Ub4-pepOG, at 16.6 µM, stronger effect = higher value
[9] = target: COP9 signalosome complex subunit 5 (Homo sapiens) (UniProt Q92905); test: blockers of CSN-driven cullin deneddylation – biochemical, fluorescence polarization, single concentration, SCF-Nedd8OG substrate, confirmation (AID 720654; in the data active = inhibition above about 50%;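 note: 0% = DMSO with enzyme and 100% = no enzyme wells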); conditions: Csn5 deneddylation of SCF-Nedd8OG, 90 min, at 16.6 µM, stronger effect = higher value
Chain of COP9 signalosome complex subunit 5 (Homo sapiens) (Q92905 whole entry, looked up, one chain of several): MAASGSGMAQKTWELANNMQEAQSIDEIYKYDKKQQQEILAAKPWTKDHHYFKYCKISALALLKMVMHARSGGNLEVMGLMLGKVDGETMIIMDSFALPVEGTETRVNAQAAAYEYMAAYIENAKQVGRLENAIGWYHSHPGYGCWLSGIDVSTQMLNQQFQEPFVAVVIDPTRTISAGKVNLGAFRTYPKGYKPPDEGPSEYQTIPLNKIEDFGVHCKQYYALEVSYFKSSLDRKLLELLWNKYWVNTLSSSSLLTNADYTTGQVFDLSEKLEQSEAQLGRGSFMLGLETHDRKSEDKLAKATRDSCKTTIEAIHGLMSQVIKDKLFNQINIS

Chain of 72 kDa type IV collagenase (Homo sapiens) (P08253 whole entry, looked up): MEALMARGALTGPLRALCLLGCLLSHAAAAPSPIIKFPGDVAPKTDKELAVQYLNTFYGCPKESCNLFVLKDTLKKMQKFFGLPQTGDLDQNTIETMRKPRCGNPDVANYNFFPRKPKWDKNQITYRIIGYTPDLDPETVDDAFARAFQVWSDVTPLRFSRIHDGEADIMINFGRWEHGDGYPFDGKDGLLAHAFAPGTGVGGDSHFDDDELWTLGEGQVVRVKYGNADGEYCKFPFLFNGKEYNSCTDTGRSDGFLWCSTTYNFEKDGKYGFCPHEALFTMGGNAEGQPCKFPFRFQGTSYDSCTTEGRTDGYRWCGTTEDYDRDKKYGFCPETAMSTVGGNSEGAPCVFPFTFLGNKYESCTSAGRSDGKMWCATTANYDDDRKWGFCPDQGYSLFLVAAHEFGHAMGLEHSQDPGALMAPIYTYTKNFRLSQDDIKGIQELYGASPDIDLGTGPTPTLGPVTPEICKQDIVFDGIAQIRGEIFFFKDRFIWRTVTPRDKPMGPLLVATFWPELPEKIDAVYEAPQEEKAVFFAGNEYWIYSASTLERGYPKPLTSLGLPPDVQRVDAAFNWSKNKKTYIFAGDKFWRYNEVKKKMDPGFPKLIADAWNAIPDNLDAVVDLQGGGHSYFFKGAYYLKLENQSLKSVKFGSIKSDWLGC
Chain of Tumor necrosis factor receptor superfamily member 10B (Homo sapiens) (O14763 whole entry, looked up): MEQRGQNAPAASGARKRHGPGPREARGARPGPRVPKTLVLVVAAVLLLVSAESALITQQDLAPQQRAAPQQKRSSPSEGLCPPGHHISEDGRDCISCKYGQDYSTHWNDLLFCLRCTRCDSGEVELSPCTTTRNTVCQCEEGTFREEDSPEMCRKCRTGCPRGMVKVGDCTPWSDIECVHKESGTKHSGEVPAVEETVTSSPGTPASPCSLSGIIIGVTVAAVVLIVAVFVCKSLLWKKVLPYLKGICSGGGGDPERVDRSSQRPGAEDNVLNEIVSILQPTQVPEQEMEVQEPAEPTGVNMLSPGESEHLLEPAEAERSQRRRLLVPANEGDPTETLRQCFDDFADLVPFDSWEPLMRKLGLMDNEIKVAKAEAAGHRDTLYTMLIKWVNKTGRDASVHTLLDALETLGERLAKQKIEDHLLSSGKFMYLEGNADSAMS
Chain of Prothrombin (Bos taurus) (P00735 whole entry, looked up): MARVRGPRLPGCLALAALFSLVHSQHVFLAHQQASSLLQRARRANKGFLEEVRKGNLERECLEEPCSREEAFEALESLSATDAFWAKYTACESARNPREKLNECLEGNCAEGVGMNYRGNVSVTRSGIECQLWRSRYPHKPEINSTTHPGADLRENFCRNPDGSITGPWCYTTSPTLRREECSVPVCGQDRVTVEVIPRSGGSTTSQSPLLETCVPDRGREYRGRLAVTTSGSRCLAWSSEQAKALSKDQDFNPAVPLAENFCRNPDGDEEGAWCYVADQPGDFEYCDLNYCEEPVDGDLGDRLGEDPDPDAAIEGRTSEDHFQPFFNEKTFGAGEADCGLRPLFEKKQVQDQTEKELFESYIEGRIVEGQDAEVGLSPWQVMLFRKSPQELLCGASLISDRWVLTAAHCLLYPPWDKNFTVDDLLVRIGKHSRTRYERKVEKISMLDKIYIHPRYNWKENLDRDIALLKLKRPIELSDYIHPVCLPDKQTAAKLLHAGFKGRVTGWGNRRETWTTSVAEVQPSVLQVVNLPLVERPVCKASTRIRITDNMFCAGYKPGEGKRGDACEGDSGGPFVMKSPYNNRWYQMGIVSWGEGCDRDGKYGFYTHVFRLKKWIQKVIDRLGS

Row | Compound | activity [1] | activity [2] | activity, % sensitization [3] | activity, % sensitization [4] | activity, % sensitization [5] | activity, % sensitization [6] | inhibition [7] | inhibition [8] | inhibition [9]
1 | COc1cccc(NC(=O)c2ccc3c(c2)OCO3)c1 | 51.7% | 30.6% | 51% | 42.7% | 48% | 32.2% | – | – | –
2 | O=C(N/N=C/c1cccc(OC(=O)c2ccco2)c1)c1ccc(F)cc1 | 57.1% | 28.9% | 54.4% | 46.3% | 49.2% | 40.8% | – | – | –
3 | CCOc1ccc(NC(=O)Nc2cccs2)cc1 | 63.8% | 46.8% | 36.3% | 52.3% | 40.7% | 47.8% | – | – | –
4 | C=Cc1ccc(Cn2c(C)c(C(=O)NCc3cccc(C(F)(F)F)c3)sc2=O)cc1 | 60.2% | 20.5% | -5.7% | -12.9% | 5.05% | 6.45% | – | – | –
5 | CSc1ccc(/C=C/c2ccc3cccc(O)c3n2)cc1 | 48.5% | 53.9% | 31.9% | 41.1% | 23.2% | 36.6% | – | – | –
6 | C/C(=N\NC(=O)c1n[nH]c2c1CCC2)c1ccco1 | 55.8% | 51.4% | 28.7% | 33.5% | 27.9% | 24.1% | – | – | –
7 | Cc1ccnc(NC(=O)Nc2ccc3c(c2)OCO3)c1 | 51% | 41% | 40.8% | 17% | 0.866% | -33.8% | – | – | –
8 | Cc1ccc(S(=O)(=O)Nc2ccccc2C(=O)Nc2nc(-c3ccc(F)cc3)cs2)cc1 | 56.5% | 51.6% | 32% | 39.6% | 24.6% | 40.4% | – | – | –
9 | Cc1cccc(CC(=O)Nc2cc(C)c3c(=O)oc4ccccc4c3n2)c1 | 67.3% | 45.5% | -12.3% | -4.35% | -6.37% | 0.373% | – | – | –
10 | CC(=O)c1ccc(NC(=O)Nc2cccnc2)cc1 | 52.1% | 45% | 32.2% | 44.9% | 35.1% | 43.9% | – | – | –
11 | CC(C)(C)OC(=O)NCc1ccc(NC(=O)c2nc[nH]c2C(=O)N[C@@H](Cc2ccccc2)C(=O)OCc2ccccc2)cc1 | 63.8% | 11.5% | -11% | 1.84% | -8.6% | -21.5% | – | – | –
12 | CCN(CC)c1ccc(/C=N/NC(=O)c2ccco2)cc1 | 56.5% | 53.3% | 25% | 39.3% | 34% | 23.6% | – | – | –
13 | Cc1cc2nc(-c3ccc(SCC(=O)Nc4nccs4)nc3)[nH]c2cc1C | 58% | 46.6% | 5.16% | 48.9% | -17.8% | 0.327% | – | – | –
14 | CC(C)C(=O)Nc1ccc(NC(=O)c2ccccn2)cn1 | 53.6% | 53% | 34.7% | 36.7% | 8.97% | 37.8% | – | – | –
15 | CC(C)Cc1nc2oc3c(Cl)ncnc3c2c2c1CCCC2 | 55.5% | 49.8% | -5.07% | -15% | -9.85% | -8.86% | – | – | –
16 | Cc1ccc2c(c1)C(=NC1CCCCC1)c1cc3ccccc3nc1-2 | 62.8% | 51.2% | -15% | -9.21% | 10.4% | -8.89% | – | – | –
17 | Cc1ccc(-c2nn(-c3ccccc3)cc2/C=C2\SC(=S)N(CCCCCC(=O)O)C2=O)o1 | – | – | – | – | – | – | -170% (active) | -24.4% (inactive) | –
18 | COc1ccccc1C=NNC(=O)NN=Cc1ccccc1OC | 61% | 46.5% | 42.5% | 48.3% | 54.1% | 35.8% | – | – | –
19 | Cc1cccc2nc(=S)n(C(=O)c3ccco3)n12 | 54.6% | 44.5% | -5.2% | -6.02% | -1.17% | -18.3% | – | – | –
20 | COc1cccc(C(=O)Nc2ccc(C3CC3(Cl)Cl)cc2)c1 (configuration not stated) | 47% | 46.5% | 12.6% | 30.2% | 5.52% | 21.8% | – | – | –
21 | O=C1c2ccc3c4c(ccc(c24)C(=O)N1c1cccc(O)c1)C(=O)N(c1cccc(O)c1)C3=O | 63.2% | 53.8% | 52.1% | 35.7% | 29.8% | 21.3% | – | – | –
22 | CCN(CC)S(=O)(=O)c1ccc(C(=O)OCC(=O)Nc2ccc(-c3nc4ccc(C)cc4s3)cc2)cc1 | 68.5% | 55% | 20.1% | -0.711% | 13.4% | -8.61% | – | – | –
23 | CC(C)C[C@H](NC(=O)c1nc[nH]c1C(=O)N[C@@H](CCCCNC(=O)OC(C)(C)C)C(=O)OC(C)(C)C)C(=O)OCc1ccccc1 | 77.7% | 20.4% | -36.8% | -15.7% | -4.5% | -28.8% | – | – | –
24 | O=C(O)C(c1ccccc1)N1C(=O)/C(=C\c2ccc(-c3cccc(Cl)c3)o2)SC1=S (configuration not stated) | – | – | – | – | – | – | -20.6% (inactive) | 51.9% (active) | 14.6% (inactive)
25 | C=CCC1=C/C(=C\c2c(N)n3nc(CC(=O)N4CCOCC4)sc3nc2=O)C=C(OC)C1=O | – | – | – | – | – | – | -4.68% (inactive) | 72.6% (active) | 16.7% (inactive)

Row | Compound | activity [1] | activity [2] | activity, % sensitization [3] | activity, % sensitization [4] | activity, % sensitization [5] | activity, % sensitization [6] | inhibition [7] | inhibition [8] | inhibition [9]
26 | CCOc1ccc(NC(=O)c2ccco2)cc1 | 55.9% | 49.6% | 43% | 43.3% | 45.1% | 31.6% | – | – | –
27 | CCOC(=O)C(=C1Nc2ccccc2N1)n1c(-c2cccnc2)nc2ccccc21 | 55.9% | 52% | 44.5% | 36.8% | -4.97% | 41.7% | – | – | –
28 | CC(C)(C)C1C/C(=C/c2ccco2)C(=O)/C(=C/c2ccco2)C1 (configuration not stated) | – | – | – | – | – | – | 1.32% (inactive) | 10.1% (inactive) | 71.5% (active)
29 | COc1cc(/C=C2/C(=O)NN(c3cccc(Cl)c3)C2=O)cc(Br)c1O | – | – | – | – | – | – | -17.1% (inactive) | 36.3% (active) | 27.3% (inactive)
30 | CC1(C)N=C(N)N=C(N)N1c1ccc(CCCCc2ccccc2)cc1 | 53.6% | 54.3% | 58.2% | 52.2% | 1.29% | 66.9% | – | – | –
31 | Cc1ccc(NC(=O)c2cc3ccccc3o2)nc1 | 58.9% | 49.5% | 32.6% | 41.2% | 43% | 41.7% | – | – | –
32 | COc1cccc(N/C=C/C(=O)c2ccc(Cl)cc2)c1 | 58% | 50% | 32% | 38.3% | 28.1% | 40.5% | – | – | –
33 | Cc1onc(-c2c(Cl)cccc2Cl)c1C(=O)ONC(=O)c1ccccc1 | 72.9% | 30.8% | 1.55% | -5.77% | -2.95% | -9.25% | – | – | –
34 | O=C(CSc1nc2ccccc2c(=O)[nH]1)Nc1nc(-c2ccc(Br)cc2)cs1 | – | – | – | – | – | – | 16.9% (active) | -37.2% (inactive) | 105% (active)
35 | CN(C)S(=O)(=O)c1ccc(C(=O)Nc2nnc(SCC(=O)NCC3CCCO3)s2)cc1 (configuration not stated) | 49.1% | 38.5% | 30% | 32.3% | 4.27% | 28.4% | – | – | –
36 | O/C(=C\c1ccc2ccccc2n1)c1ccc(O)cc1O | 62.3% | 42.8% | 31.9% | 48.7% | 1.18% | 20.3% | – | – | –
37 | Cc1nc2cc(NC(=O)Nc3cccc([N+](=O)[O-])c3)ccc2n1C | 64.2% | 54.4% | 44.4% | 49.5% | 0.985% | 3.35% | – | – | –
38 | CCOC(=O)c1ccc(N/C=C/C(=O)c2ccco2)cc1 | 52.7% | 46.1% | 24.1% | 9.37% | 0.326% | 6.5% | – | – | –
39 | CS(=O)(=O)c1ccc2c(c1)SC1=NC(=O)/C(=C/c3ccco3)C(=N)N12 | – | – | – | – | – | – | 4.65% (inactive) | 41.6% (active) | 50% (inactive)
40 | COc1ccc(-c2noc(-c3ccc4c(c3)OCO4)n2)cc1 | – | 49.9% | – | – | – | – | – | – | –
41 | COC(=O)c1ccc(/C=C(\C#N)c2ccccn2)cc1 | 51% | 40.8% | -7.25% | -19.4% | -8.36% | -11% | – | – | –
42 | COc1ccc2[nH]c3c(C)c4cc[n+](C)cc4c(C)c3c2c1 | – | – | – | – | – | – | -35.8% (active) | 12.2% (inactive) | -33.2% (inactive)
43 | CC(C)C[C@H](NC(=O)c1nc[nH]c1C(=O)N[C@@H](CC(C)C)C(=O)OCc1ccccc1)C(=O)OCc1ccccc1 | 71.4% | 38.8% | -20.3% | 9.61% | 0.235% | -15.4% | – | – | –
44 | Cc1ccc(C(=O)O)cc1-c1ccc(/C=C2\SC(=O)N(CC(=O)Nc3ccc4c(c3)OCO4)C2=O)o1 | – | – | – | – | – | – | -3.01% (inactive) | 7.47% (inactive) | 155% (active)
45 | Cc1ccc(N=C/C(C(=O)C(F)(F)F)=C(\O)c2cccs2)cc1 | 56.1% | 53.8% | 83.3% | 63.5% | -0.893% | 77.5% | – | – | –
46 | O=C(Oc1c(CN2CCOCC2)cc(Cl)c2cccnc12)c1cccs1 | 53.1% | 53.5% | 24.4% | 44.5% | 8.65% | -4.1% | – | – | –
47 | O=C(ONC1=NCCCCC1)c1ccc(Cl)cc1 | 89.3% | 47.2% | 16.1% | 23.5% | 7.61% | 44.2% | – | – | –
48 | CCCCCCCn1c2c(c(=N)c3ccccc31)CCC2 | 64.8% | 51.8% | 30.9% | 38.9% | 0.756% | 28% | – | – | –
49 | CC1(Cc2ccc(OC(F)(F)F)cc2)C(=O)Nc2ccc(S(=O)(=O)NC3CCCCC3)cc21 (configuration not stated) | 46.4% | 31% | -0.836% | -0.606% | 23.3% | 28.2% | – | – | –
50 | CCC(C)c1ccc(O)c(NC(=S)NC(=O)c2cccs2)c1 (configuration not stated) | 56.5% | 54.3% | 40.5% | 49.3% | 56.2% | 41.9% | – | – | –
